# Measurements taken from PubChem BioAssay (NCATS).
# Results filed as inconclusive are left out. Unmarked numbers belong to inactive results. Calls come from the whole dose curve; as a rule, active = well fitted inhibition curve with a large enough effect; inconclusive = small, poorly fitted or top-dose-only effect; inactive = flat fitted curve, though single readings scatter.
# Assay: qHTS to identify inhibitors of the type 1 interferon - major histocompatibility complex class I in skeletal muscle: primary screen against the NCATS Pharmaceutical Collection (AID 1347407)
# Conditions: human skeletal muscle cells, IFN-b-induced MHC-I HiBiT luminescence, 24 h; series mostly up to 45.9 µM; activity change, negative = inhibition: at the top concentration
# Text: Assay Submitter (PI): Travis B. Kinder Ph.D. & James Inglese Ph.D.
# Assay Development and Screening Technology Laboratory (ADST)
# National Center for Advancing Translational Sciences (NCATS), Rockville, MD
# National Institute of Health (NIH), Bethesda, Maryland
# Idiopathic inflammatory myopathies, collectively referred to as myositis, are a group of rare autoimmune diseases characterized by skeletal muscle inflammation, weakness, and usually accompanied by systemic pathologies of the skin, lungs, or vasculature. Current immunosuppressive therapies and glucocorticoids are often not curative and are accompanied by harsh side effects, especially in children with juvenile myositis. We initiated a drug repurposing and development program to identify more targeted, less toxic therapeutics to treat myositis. Although its cause is not known, muscle from a subset of patients have an abundance of the inflammatory type 1 interferon (IFN) and a down-stream product major histocompatibility complex class I (MHC class I), which are both thought to contribute to damage and weakness. We conducted quantitative high throughput screening on 6,576 compounds (4,679 unique) through a series of cell-based assays to identify those that inhibit the IFN-stimulated expression of MHC class I in muscle precursor cells (myoblasts). The compound identification and evaluation strategy utilized a primary screen with reporter-tagged MHC class I in genome-engineered myoblasts, ATP content counter screen for viability, HLA-ABC immunofluorescence secondary screen, and HLA-B RT-qPCR tertiary screen.
# The primary screen utilized CRISPR/Cas9 genome-engineering of immortalized human myoblasts, C25cl48, where a pro-luminescent reporter HiBit was fused to the C-terminus of endogenous MHC class I allele HLA-B*08:01 (HLA-B HiBit myoblasts). HiBit is an 11 amino acid fragment of NanoLuc luminescent reporter (Promega Corporation), and when complexed to the larger LgBit fragment, the reconstituted enzyme produces light in the presence of furimazine substrate (Schwinn et al., 2018). Briefly, HLA-B HiBit myoblasts were plated into 1536-well plates, treated with 4.0 ng/ml human IFN-beta and 2,816 compounds from the NCATS Pharmaceutical Collection (NPC) that contains all drugs approved in the US, EU, and Japan (Huang et al., 2011) in an 8-point, 1:5 titration with a high final concentration of 46 uM. After 24 hrs of treatment, cells were assayed by Nano-Glo HiBiT Lytic Detection System (Promega) and luminescence measured by a ViewLux 1430 Ultra HTS (Perkin Elmer).
# Huang R, Southall N, Wang Y, Yasgar A, Shinn P, Jadhav A, Nguyen D-T, Austin CP. 2011. The NCGC pharmaceutical collection: a comprehensive resource of clinically approved drugs enabling repurposing and chemical genomics. Sci Transl Med 3:80ps16. doi:10.1126/scitranslmed.3001862
# Schwinn MK, Machleidt T, Zimmerman K, Eggers CT, Dixon AS, Hurst R, Hall MP, Encell LP, Binkowski BF, Wood K V. 2018. CRISPR-Mediated Tagging of Endogenous Proteins with a Luminescent Peptide. ACS Chem Biol 13:467-474. doi:10.1021/acschembio.7b00549
# PROTOCOL TABLE (as described by Inglese et al., 2007)
# SEQUENCE No. (e.g., 1, 2, 3, etc.); […] (e.g., Cells, Incubation, Reagent, etc.); VALUE; DESCRIPTION
# 1a; Cells; 5 uL; Use a Multidrop Combi (Thermo Scientific) to seed 350 cells/well into nine Greiner 1536 well white/solid bottom, high base, TC plates in 5 ul/well of iHSKM growth medium (GM) without dexamethasone into columns 1+2. Add metal lids with gas-exchange holes
# 1b; Cells; 5 uL; Use a Multidrop Combi (Thermo Scientific) to seed 350 cells/well into nine Greiner 1536 well white/solid bottom, high base, TC plates in 5 ul/well of iHSKM GM without dexamethasone + 4 ng/ml IFN-b into columns 3 - 48. Add metal lids with gas-exchange holes
# 2; Incubate; 1 hr; Incubate at 37 C, 5% CO2, 95% RH
# […]
# % is set by controls: 0 for no effect and ±100 for the full control effect.
row,Compound,"activity change, negative = inhibition"
1,NC(=O)CC[C@@H](N)C(=O)O,-3.71%
2,O=C(OOC(=O)c1ccccc1)c1ccccc1,-0.457%
3,Cc1cc(-n2nc3ccc(Cl)cc3n2)c(O)c(C(C)(C)C)c1,-7.39%
4,CCCCCCCCCCC(CO)CCCCCCCC (stereo not given),-14.7%
5,Nc1ccc(S(=O)(=O)c2ccc(N)cc2)cc1,11.1%
6,CCN(CC)CC1CCCCN1CC(=O)N1c2ccccc2C(=O)Nc2cccnc21 (stereo not given),-3.55%
7,CC1(C)S[C@@H]2[C@H](N=CN3CCCCCC3)C(=O)N2[C@H]1C(=O)O,0.316%
8,COc1ccccc1OCC(O)CO (stereo not given),-1.18%
9,Nc1ccc(C(=O)Oc2ccccc2)c(O)c1,-0.667%
10,Cc1ccccc1N=Nc1ccc(N=Nc2c(O)ccc3ccccc23)c(C)c1,2.71%
11,O=C(NCC(O)CO)c1c(I)c(C(=O)NCC(O)CO)c(I)c(N(CCO)C(=O)CO)c1I (stereo not given),-15.3%
12,O=C(Cn1ccnc1[N+](=O)[O-])NCc1ccccc1,-13.7%
13,O=C(CN1CCNCC1)NC1CCCCC1,-7.88%
14,C=CCSCC1Nc2cc(Cl)c(S(N)(=O)=O)cc2S(=O)(=O)N1 (stereo not given),-10.3%
15,CC[N+](CC)(CC(=O)Nc1c(C)cccc1C)Cc1ccccc1,-0.45%
16,NC(=O)c1ccc([N+](=O)[O-])cc1Cl,3.85%
17,CC(O)CCCCn1c(=O)c2c(ncn2C)n(C)c1=O (stereo not given),-5.85%
18,CC(C)=CCC[C@@](C)(O)[C@H]1CC=C(C)CC1,0.766%
19,CCN(CC)C(=O)c1cccc(C)c1,-2.64%
20,C=CCOc1ccccc1OCC(O)CNC(C)C (stereo not given),2.11%

row,Compound,"activity change, negative = inhibition"
1,CC1(C)[C@@H](OC(=O)CCC(=O)O)CC[C@]2(C)[C@H]3C(=O)C=C4[C@@H]5C[C@@](C)(C(=O)O)CC[C@]5(C)CC[C@@]4(C)[C@]3(C)CC[C@@H]12,1.52%
2,CC1CC(OC(=O)c2ccccc2O)CC(C)(C)C1 (stereo not given),-7.38%
3,CCCCCCCC(=O)OCC(O)CO (stereo not given),15.2%
4,CC(=O)NS(=O)(=O)c1ccc(N)cc1,7.28%
5,COC(=O)c1ccc(O)cc1,8.82%
6,CC(=O)Nc1ccc(OCCOCCOc2ccc(NC(C)=O)cc2)cc1,4.73%
7,CCN[C@H]1CN(CCCOC)S(=O)(=O)c2sc(S(N)(=O)=O)cc21,-11.5%
8,CCS(=O)(=O)CCn1c([N+](=O)[O-])cnc1C,1.97%
9,C[C@@H](c1ncncc1F)C(O)(Cn1cncn1)c1ccc(F)cc1F (stereo not given in full),-4.88%
10,COCC(=O)Nc1c(I)c(C(=O)NCC(O)CO)c(I)c(C(=O)N(C)CC(O)CO)c1I (stereo not given),1.5%
11,CC(C)CCOC(=O)c1ccc(N(C)C)cc1,-12.6%
12,Cc1cc(O)cc(C)c1Cl,0.169%
13,O=C(O)C(S)C(S)C(=O)O (stereo not given),1.47%
14,CN1C(=O)CC(c2ccccc2)C1=O (stereo not given),4.46%
15,CCC(C)(CN(C)C)OC(=O)c1ccccc1 (stereo not given),7.14%
16,CCCNC(C)C(=O)Nc1c(C)csc1C(=O)OC (stereo not given),-9.31%
17,CO[C@@]1(NC(=O)C(C(=O)O)c2ccc(O)cc2)C(=O)N2C(C(=O)O)=C(CSc3nnnn3C)CO[C@@H]21 (stereo not given in full),-10.3%
18,O=C(/C=C/c1ccccc1)OCc1ccccc1,14.1%
19,C/C=C1\[C@H]2C=C(C)C[C@]1(N)c1ccc(=O)[nH]c1C2,-1.33%
20,NC(N)=NS(=O)(=O)c1ccc(N)cc1,13%
